# In PubChem BioAssay (NCATS):
# Inconclusive results are not listed. Active and inactive are the calls of the source. Unless noted, the call rests on the fitted dose curve; in most records, active means well fitted curve in the direction sought with a large enough effect; inconclusive means small, poorly fitted or top-dose-only effect, or another doubt; inactive means no such curve, though single readings can be large; an effect the other way counts as inactive or inconclusive.
# How the values were obtained:
# [1] = biological target: ATP-dependent 6-phosphofructokinase (Trypanosoma brucei brucei) (UniProt O15648); assay: qHTS Assay to Find Inhibitors of T. brucei phosphofructokinase: hit validation (AID 492961);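 further: luminescence reports ADP formed as PFK phosphorylates fructose-6-phosphate with ATP; on the % scale 0 is the no-effect control and ±100 the full control effect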
# Chain of ATP-dependent 6-phosphofructokinase (Trypanosoma brucei brucei) (O15648 whole entry, looked up): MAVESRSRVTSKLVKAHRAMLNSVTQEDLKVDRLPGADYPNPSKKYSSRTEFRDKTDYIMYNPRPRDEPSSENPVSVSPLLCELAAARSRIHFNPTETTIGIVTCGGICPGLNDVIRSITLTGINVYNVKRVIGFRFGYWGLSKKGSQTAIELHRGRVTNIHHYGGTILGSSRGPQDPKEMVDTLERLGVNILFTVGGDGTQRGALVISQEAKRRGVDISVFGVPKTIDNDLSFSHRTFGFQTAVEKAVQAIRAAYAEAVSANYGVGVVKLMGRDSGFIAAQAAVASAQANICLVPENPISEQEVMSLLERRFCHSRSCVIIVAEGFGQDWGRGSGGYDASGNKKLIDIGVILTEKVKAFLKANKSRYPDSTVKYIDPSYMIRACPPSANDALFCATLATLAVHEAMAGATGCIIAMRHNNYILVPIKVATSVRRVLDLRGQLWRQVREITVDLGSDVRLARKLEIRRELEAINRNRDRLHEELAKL
# How it was run: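 In this biochemical qHTS validation, titrated compounds were tested against 1.25 nM PFK with 0.1 mM ATP and 0.5 mM F6P. Percent activity came from controls lacking or containing enzyme.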
# [2] = biological target: Ubiquitin carboxyl-terminal hydrolase 1 (Homo sapiens) (UniProt O94782); assay: Inhibitors of USP1/UAF1: Pilot qHTS (AID 504865);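 further: rhodamine fluorescence freed from ubiquitin-rhodamine substrate followed over time; top concentration of the series differs between compounds; on the % scale 0 is the no-effect control and ±100 the full control effect; nearly all actives have a fitted effect of over 35% in size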
# Chain of Ubiquitin carboxyl-terminal hydrolase 1 (Homo sapiens) (O94782 whole entry, looked up): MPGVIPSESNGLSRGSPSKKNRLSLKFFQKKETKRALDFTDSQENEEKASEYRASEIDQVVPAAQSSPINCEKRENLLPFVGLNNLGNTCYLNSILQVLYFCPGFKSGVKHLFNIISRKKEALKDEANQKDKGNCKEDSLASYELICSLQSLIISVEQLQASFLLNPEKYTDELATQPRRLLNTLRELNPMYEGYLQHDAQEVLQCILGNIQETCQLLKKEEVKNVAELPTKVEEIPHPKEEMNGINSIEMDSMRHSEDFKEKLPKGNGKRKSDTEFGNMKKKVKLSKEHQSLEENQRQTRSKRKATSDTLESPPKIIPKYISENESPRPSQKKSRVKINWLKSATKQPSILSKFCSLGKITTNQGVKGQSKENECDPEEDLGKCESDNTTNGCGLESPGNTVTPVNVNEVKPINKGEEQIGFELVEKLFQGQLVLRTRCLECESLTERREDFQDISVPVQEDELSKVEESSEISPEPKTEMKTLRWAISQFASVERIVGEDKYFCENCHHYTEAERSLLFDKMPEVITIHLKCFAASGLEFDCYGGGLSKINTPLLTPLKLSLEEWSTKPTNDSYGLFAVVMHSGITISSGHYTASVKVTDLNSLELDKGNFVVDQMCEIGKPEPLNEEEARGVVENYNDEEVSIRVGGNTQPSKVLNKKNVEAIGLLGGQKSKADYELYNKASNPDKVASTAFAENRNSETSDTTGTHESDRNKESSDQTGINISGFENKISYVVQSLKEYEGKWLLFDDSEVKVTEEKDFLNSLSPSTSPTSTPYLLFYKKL
# How it was run: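 USP1/UAF1 complex at 1 nM preincubated 15 min at room temperature with compound, then Ub-Rho substrate added at 150 nM final. Fluorescence (480/540 nm) read kinetically in 50 mM HEPES pH 7.8, 0.5 mM EDTA, 1 mM TCEP, 0.1 mg/ml BSA, 0.01% Tween-20.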
# [3] = biological target: Luciferin 4-monooxygenase (Photinus pyralis) (UniProt P08659); assay: Biochemical firefly luciferase enzyme assay for NPC (AID 624030);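 further: purified P. pyralis luciferase at 10 nM with luciferin and ATP substrate; 0% = DMSO and -100% = full luciferase inhibition by PTC124 control; nearly all actives have a fitted effect of over 70% in size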
# Chain of Luciferin 4-monooxygenase (Photinus pyralis) (P08659 whole entry, looked up): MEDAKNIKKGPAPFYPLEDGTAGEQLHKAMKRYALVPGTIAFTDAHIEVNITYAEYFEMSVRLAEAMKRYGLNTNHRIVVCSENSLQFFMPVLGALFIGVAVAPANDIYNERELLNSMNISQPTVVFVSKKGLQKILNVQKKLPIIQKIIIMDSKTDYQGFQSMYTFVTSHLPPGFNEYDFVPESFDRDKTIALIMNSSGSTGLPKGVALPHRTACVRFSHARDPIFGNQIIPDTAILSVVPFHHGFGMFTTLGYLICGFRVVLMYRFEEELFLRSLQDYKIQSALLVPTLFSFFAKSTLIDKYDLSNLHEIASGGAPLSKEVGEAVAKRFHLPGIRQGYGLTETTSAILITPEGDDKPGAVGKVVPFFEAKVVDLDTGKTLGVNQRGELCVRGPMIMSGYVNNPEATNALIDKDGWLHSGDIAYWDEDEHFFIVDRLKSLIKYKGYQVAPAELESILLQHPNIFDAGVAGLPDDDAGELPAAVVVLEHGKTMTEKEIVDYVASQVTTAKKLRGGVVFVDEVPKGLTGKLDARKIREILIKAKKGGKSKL
# How it was run: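 Direct inhibition of firefly luciferase enzyme (10 nM final, 50 mM Tris Acetate) assessed by luminescence within 5 minutes. Percent activity scaled between DMSO and PTC124 positive control, with concentration-effect curves classified by fit quality and response.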
# [4] = S16 Schwann cell viability assay (CellTiter-Glo assay) (AID 624031); further: potency means the concentration at half of the fitted maximal effect; nearly all actives have a fitted effect of over 70% in size
# How it was run: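 Parental S16 cells, 24 h compound, 37 °C. ATP-luminescence viability; DMSO = 0% activity, empty wells as reference; curves classified by fit quality and efficacy.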
# [5] = S16 Schwann cell PMP22 intronic element beta-lactamase assay (AID 624044; calls by dose curve; further: potency means the concentration at half of the fitted maximal effect; nearly all actives have a fitted effect of over 15% in size); details: S16 rat Schwann cells, PMP22 element beta-lactamase FRET, 24 h; ratio activity, negative = inhibition: at 38.3 µM (top of the series) unless noted
# How it was run: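 Beta-lactamase reporter under a PMP22 intronic regulatory element in stable S16 rat Schwann cells; 24 h compound exposure. 460 nm blue signal normalized between DMSO (0%) and potassium clavulanate, with 535 nm FRET tracking viability; curves classed by r2 and response.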
# [6] = Primary qHTS for Huh7 cytotoxicity: counterscreen for inhibitors of MERS-S pseudotyped particle cell entry (AID 1479147; calls by dose curve; further: on the % scale 0 is the no-effect control and ±100 the full control effect); details: outcome: dose series up to 57.1 µM unless noted
# [7] = Primary qHTS for inhibitors of MERS-S pseudo-typed particle cell entry (AID 1479149; calls by dose curve; further: on the % scale 0 is the no-effect control and ±100 the full control effect; nearly all actives have a fitted effect of over 60% in size); details: outcome: dose series up to 57.1 µM unless noted
# [8] = Primary qHTS for Vero E6 cytotoxicity: counterscreen for inhibitors of SARS-S pseudo-typed particle cell entry (AID 1479150; calls by dose curve); details: outcome: dose series up to 57.1 µM unless noted
# [9] = Cytotoxicity counterscreen for inhibitors of SARS-CoV-2 cell entry (AID 1645845; calls by dose curve; further: nearly all actives have a fitted effect of over 50% in size); details: outcome: dose series up to 57.1 µM unless noted
# How it was run: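 ATP-content luminescence (ATPLite 1step, 15 min RT) read after 48 h compound exposure of Expi293F cells stably expressing human ACE2; normalized to cells-only wells and media-only wells.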
# [10] = Primary qHTS to identify inhibitors of SARS-CoV-2 cell entry (AID 1645846; calls by dose curve; further: nearly all actives have a fitted effect of over 45% in size); details: SARS-CoV-2 pseudovirus cell entry assay, luminescence; activity change, negative = inhibition: at 57.1 µM (top of the series) unless noted
# How it was run: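 HEK293 cells stably expressing human ACE2, pre-treated 1 h with compound, then infected with MLV particles pseudotyped with Wuhan-Hu-1 spike (C-terminal 19-aa truncation). Luciferase luminescence after 48 h at 37 °C, normalised to spike PP and bald PP.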
# [11] = biological target: Glutathione peroxidase 1 (Homo sapiens) (UniProt P07203); assay: Primary qHTS Assay for Inhibitors of Recombinant Selenoprotein Glutathione Peroxidase 1 (GPX1) (AID 1845191); further: on the % scale 0 is the no-effect control and ±100 the full control effect; nearly all actives have a fitted effect of over 65% in size
# Chain of Glutathione peroxidase 1 (Homo sapiens) (P07203 whole entry, looked up): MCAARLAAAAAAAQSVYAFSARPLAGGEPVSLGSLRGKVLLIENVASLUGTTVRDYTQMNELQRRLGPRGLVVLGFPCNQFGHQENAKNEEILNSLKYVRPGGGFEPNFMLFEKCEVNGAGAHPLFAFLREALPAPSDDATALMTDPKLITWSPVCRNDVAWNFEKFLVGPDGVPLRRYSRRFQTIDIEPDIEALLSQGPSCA
# How it was run: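 NADPH consumption tracked by fluorescence at 340/450 nm between t=0 and t=15 min, room temperature. Final mix: 10 nM GPX1, 100 nM glutathione reductase, 1 mM GSH, 0.5 mM NADPH, 0.5 mM cumene hydroperoxide, 0.01% BSA; 30 min compound–enzyme preincubation.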
# [12] = qHTS profiling for inhibitors of Plasmodium falciparum proliferation (AID 504749); further: potency means the concentration at half of the fitted maximal effect; nearly all actives have a fitted effect of over 60% in size; details: P. falciparum in erythrocytes, SYBR Green DNA, 72 h
# How it was run: (§1)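 In a 72 h erythrocytic culture (37 C, humidified, 5% CO2) at 2.5% hematocrit and 0.3% starting parasitemia, compounds were tested; SYBR Green I in detergent lysis buffer stained parasite DNA overnight.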
# 3D7 = assay: as above; details: P. falciparum in erythrocytes, SYBR Green DNA, 72 h; series mostly up to 28.7 µM
# How it was run: as §1
# 7G8 = assay: as above; details: P. falciparum in erythrocytes, SYBR Green DNA, 72 h; series mostly up to 12.8 µM
# How it was run: as §1
# AA1029 = assay: as above; details: P. falciparum in erythrocytes, SYBR Green DNA, 72 h; series mostly up to 28.7 µM
# How it was run: as §1
# AS120 = assay: as above; details: P. falciparum in erythrocytes, SYBR Green DNA, 72 h; series mostly up to 28.7 µM
# How it was run: as §1
# ATS189 = assay: as above; details: P. falciparum in erythrocytes, SYBR Green DNA, 72 h; series mostly up to 28.7 µM
# How it was run: as §1
# ATS95 = assay: as above; details: P. falciparum in erythrocytes, SYBR Green DNA, 72 h; series mostly up to 28.7 µM
# How it was run: as §1
# C2A = assay: as above; details: P. falciparum in erythrocytes, SYBR Green DNA, 72 h; series mostly up to 28.7 µM
# How it was run: as §1
# CP185 = assay: as above; details: P. falciparum in erythrocytes, SYBR Green DNA, 72 h; series mostly up to 28.7 µM
# How it was run: as §1
# CP191 = assay: as above; details: P. falciparum in erythrocytes, SYBR Green DNA, 72 h; series mostly up to 28.7 µM
# How it was run: as §1
# CP192 = assay: as above; details: P. falciparum in erythrocytes, SYBR Green DNA, 72 h; series mostly up to 28.7 µM
# How it was run: as §1
# CP194 = assay: as above; details: P. falciparum in erythrocytes, SYBR Green DNA, 72 h; series mostly up to 28.7 µM
# How it was run: as §1
# CP201 = assay: as above; details: P. falciparum in erythrocytes, SYBR Green DNA, 72 h; series mostly up to 28.7 µM
# How it was run: as §1
# CP203 = assay: as above; details: P. falciparum in erythrocytes, SYBR Green DNA, 72 h; series mostly up to 28.7 µM
# How it was run: as §1
# CP211 = assay: as above; details: P. falciparum in erythrocytes, SYBR Green DNA, 72 h; series mostly up to 28.7 µM
# How it was run: as §1
# CP215 = assay: as above; details: P. falciparum in erythrocytes, SYBR Green DNA, 72 h; series mostly up to 28.7 µM
# How it was run: as §1
# CP217 = assay: as above; details: P. falciparum in erythrocytes, SYBR Green DNA, 72 h; series mostly up to 28.7 µM
# How it was run: as §1
# CP237 = assay: as above; details: P. falciparum in erythrocytes, SYBR Green DNA, 72 h; series mostly up to 28.7 µM
# How it was run: as §1
# CP238 = assay: as above; details: P. falciparum in erythrocytes, SYBR Green DNA, 72 h; series mostly up to 28.7 µM
# How it was run: as §1
# CP247 = assay: as above; details: P. falciparum in erythrocytes, SYBR Green DNA, 72 h; series mostly up to 28.7 µM
# How it was run: as §1
# CP250 = assay: as above; details: P. falciparum in erythrocytes, SYBR Green DNA, 72 h; series mostly up to 12.8 µM
# How it was run: as §1
# CP252 = assay: as above; details: P. falciparum in erythrocytes, SYBR Green DNA, 72 h; series mostly up to 12.8 µM
# How it was run: as §1
smiles,measurement,setting,value
CO[C@@H](COC(N)=O)C1=C(N2CC2)C(=O)C(C)=C(N2CC2)C1=O,Potency,[1],inactive
same,Potency,[2],inactive
same,Potency,[3],inactive
same,Potency,[4],32200 nM (active)
same,Potency,[5],354 nM (active)
same,Potency,[6],inactive
same,Potency,[7],inactive
same,Potency,[8],inactive
same,Potency,[9],inactive
same,"activity change, negative = inhibition",[10],-18.1%
same,Potency,[11],inactive
same,Potency,[12]; parasite line A,891 nM (active)
same,Potency,[12]; parasite line B,1410 nM (active)
same,Potency,3D7,1260 nM (active)
same,Potency,7G8,1260 nM (active)
same,Potency,AA1029,1410 nM (active)
same,Potency,AS120,891 nM (active)
same,Potency,ATS189,2820 nM (active)
same,Potency,ATS95,1410 nM (active)
same,Potency,C2A,794 nM (active)
same,Potency,CP185,794 nM (active)
same,Potency,CP191,708 nM (active)
same,Potency,CP192,1690 nM (active)
same,Potency,CP194,1690 nM (active)
same,Potency,CP201,3380 nM (active)
same,Potency,CP203,1510 nM (active)
same,Potency,CP211,675 nM (active)
same,Potency,CP215,1900 nM (active)
same,Potency,CP217,3160 nM (active)
same,Potency,CP237,1260 nM (active)
same,Potency,CP238,1410 nM (active)
same,Potency,CP247,708 nM (active)
same,Potency,CP250,1410 nM (active)
same,Potency,CP252,794 nM (active)
